Most compounds without a hit are left out; they make up all but 1.6% or so of the library.
KCNQ2 inh: inhibitors of rat KCNQ2 potassium channel; O88943; CHO-K1 KCNQ2, FluxOR thallium flux, 20 min; stronger effect = lower value; B-score at 10 µM; 310,000 compounds, 1.1% hits;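 active = fluorescence ratio B-score at most minus 3 library SDs, with starting brightness B-score within 2 library SDs, cut at about -5.5 in these data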
Target sequence (O88943 whole entry, looked up): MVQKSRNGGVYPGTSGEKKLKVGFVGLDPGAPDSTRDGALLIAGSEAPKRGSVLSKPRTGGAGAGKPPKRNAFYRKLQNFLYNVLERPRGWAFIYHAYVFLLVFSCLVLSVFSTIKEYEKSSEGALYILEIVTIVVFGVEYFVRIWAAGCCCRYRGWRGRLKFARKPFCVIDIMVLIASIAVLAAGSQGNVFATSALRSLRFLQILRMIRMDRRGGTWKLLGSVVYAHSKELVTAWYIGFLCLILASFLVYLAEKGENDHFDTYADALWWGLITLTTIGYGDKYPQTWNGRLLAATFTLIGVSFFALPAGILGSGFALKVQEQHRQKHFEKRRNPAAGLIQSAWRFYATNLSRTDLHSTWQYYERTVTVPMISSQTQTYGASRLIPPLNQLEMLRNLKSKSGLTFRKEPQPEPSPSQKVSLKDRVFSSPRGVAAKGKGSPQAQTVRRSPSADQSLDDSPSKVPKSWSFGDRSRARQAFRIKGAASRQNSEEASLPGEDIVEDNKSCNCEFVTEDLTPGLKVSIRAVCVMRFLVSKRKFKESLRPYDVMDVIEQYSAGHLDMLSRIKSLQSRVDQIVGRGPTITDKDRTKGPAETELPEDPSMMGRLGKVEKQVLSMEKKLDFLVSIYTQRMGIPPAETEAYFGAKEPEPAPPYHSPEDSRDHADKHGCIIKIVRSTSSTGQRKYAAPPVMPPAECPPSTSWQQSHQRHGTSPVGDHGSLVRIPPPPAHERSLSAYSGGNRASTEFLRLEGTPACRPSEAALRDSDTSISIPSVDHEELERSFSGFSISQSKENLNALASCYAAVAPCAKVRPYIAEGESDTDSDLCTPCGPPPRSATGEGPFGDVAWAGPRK
KCNQ2 enhance: enhances the rat KCNQ2 potassium channel | O88943 | CHO-K1 KCNQ2, FluxOR thallium flux fluorescence; stronger effect = higher value | B-score at 10 µM | 310,000 compounds, 0.54% hits;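 active = fluorescence ratio B-score at least 3 SD of library B-scores, with initial fluorescence B-score within 3 of them, cut at about 5.3 in these data; same plate scores as AID 2156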;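 also: B-score of peak minus minimum over baseline fluorescence ratio after K+ and Tl+ stimulus; positive B-score means potentiation of KCNQ2 with more thallium influx and brighter signal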
Each line names hits and unclear results; the compound was inactive in the other large screens.

CN(C)c1ccc(CC(=O)c2nc3ccccc3s2)cc1	none (no result: KCNQ2 enhance)
N#CC1=C(N)Oc2cc(N)ccc2C1c1ccc(F)cc1F (configuration not stated)	none (no result: KCNQ2 enhance)
O=C(CN(c1ccc(Cl)cc1)S(=O)(=O)c1ccccc1)N1CCN(c2ccccc2)CC1	KCNQ2 inh -7.4
O=C(CCC(=O)N1CCN(S(=O)(=O)c2ccc(Cl)cc2)CC1)NC1CCCc2ccccc21 (configuration not stated)	KCNQ2 inh -7.1
CCOC(=O)/C(C(=O)Nc1ccc(Br)cc1)=C1/NC(C)(C)Cc2ccccc21	none (no result: KCNQ2 enhance)
COC(=O)C1CCCN1C(=O)COc1ccc(Cl)cc1Br (configuration not stated)	KCNQ2 enhance 14.8
CNC(=O)COc1coc(CN2CCN(c3ccccc3F)CC2)cc1=O	none
Cc1cccc(C)c1N(CC(=O)NC1CCCCC1)C(=O)c1csnn1	none (no result: KCNQ2 enhance)
Nc1cc(-c2ccc(Cl)cc2)nn1S(=O)(=O)c1cccc2nsnc12	none
COc1cccc(-c2cc3nc4c(c(N5CCC6(CC5)OCCO6)n3n2)CCC4)c1	KCNQ2 inh -7.01
COc1cccc(-c2noc(C3CCCN(S(=O)(=O)c4cccc(Cl)c4C)C3)n2)c1 (configuration not stated)	KCNQ2 inh -6
CC1=CC(C)(C)n2c(O)c(N=N)c3c(C)c(C)cc1c32	KCNQ2 inh -6.6
CN(C(=O)CSc1nc(-c2ccc(C(C)(C)C)cc2)c(C#N)c(=O)[nH]1)C1CCCCC1	none (no result: KCNQ2 enhance)
O=C(NC(Cc1c[nH]c2ccccc12)C(=O)OCC(=O)c1cccc2ccccc12)c1cccs1 (configuration not stated)	none (no result: KCNQ2 enhance)
O=C(NCC(O)c1ccc2ccccc2c1)c1c(F)cccc1F (configuration not stated)	none (no result: KCNQ2 enhance)
CC(C)(C)c1ccc(NC(=O)CNC2CCCc3ccccc32)cc1 (configuration not stated)	KCNQ2 inh -6.9
S=C(NCCc1ccccc1)Nc1nccs1	none (no result: KCNQ2 enhance)
CN1c2ccccc2C(C)(C)C12C=Nc1c(ccc3ccccc13)O2 (configuration not stated)	KCNQ2 inh -5.71
CCOC(=O)/C(C(=O)Nc1ccc(Cl)cc1Cl)=C1/NC(C)(C)Cc2ccccc21	KCNQ2 inh -6.3
CCCCn1c(N)c(N(CCC(C)C)C(=O)C2CC(=O)N(c3ccccc3OCC)C2)c(=O)[nH]c1=O (configuration not stated)	none (no result: KCNQ2 enhance)
COc1ccc(CC(=O)Nc2cccc(/C(C)=N/NC(=O)c3cccc([N+](=O)[O-])c3)c2)cc1	KCNQ2 inh -6
O=C1Oc2ccccc2C(=O)/C1=C\N1CCN(c2ccccc2)CC1	none
CCCCn1c(-c2ccncc2)nc2c1c(=O)[nH]c(=O)n2CC(C)C	none (no result: KCNQ2 enhance)
CCn1c(NCc2cccc(OC)c2OC)nc2ccccc21	KCNQ2 inh -6.09
CCCCOc1ccc(N(CC(=O)NCc2ccccc2)C(=O)c2csnn2)cc1	none (no result: KCNQ2 enhance)
COc1ccc(/C=C2\N=C(c3ccc(C)cc3)OC2=O)cc1	none (no result: KCNQ2 enhance)
O=C(CO/N=C/c1ccccc1Cl)N1CCCc2ccccc21	KCNQ2 inh -6.1
Cc1ccc(C)c(NC(=S)NNC(=O)c2cc3c(s2)CCC(C)C3)c1 (configuration not stated)	KCNQ2 enhance 11
O=S(=O)(NC1c2cccc3cccc(c23)C1Sc1ncccn1)c1ccccc1 (configuration not stated)	KCNQ2 inh -6.41
Cc1ccc(OCCCCN2CCCCC2)c(C)c1	none
Cc1ccccc1Nc1nc(N)nc(COC(=O)C2CCCCC2)n1	KCNQ2 enhance 7.7
CCCn1c(Oc2ccccc2)nc2c1c(=O)n(C)c(=O)n2C	none
Cc1ccc(-c2nc3cccnc3s2)cc1NS(=O)(=O)c1ccc2c(c1)CCCC2	KCNQ2 inh -6
CCN(CC(=O)Nc1ccc(NC(C)=O)cc1)C(=O)CSCc1c(C)noc1C	none (no result: KCNQ2 enhance)
Cc1cccc(N2C(=O)c3ccc(C(=O)Nc4ccccn4)cc3C2=O)c1	none
CCCCCCCCC(=O)N/N=C/c1ccccn1	none
CC(C)NC(=O)c1onc(CSc2cccc(Cl)c2)c1C(=O)O	none
CCOC(=O)C1CCCN(C(=O)c2ccc3nc(-c4cccc(OC)c4)oc3c2)C1 (configuration not stated)	none (no result: KCNQ2 enhance)
O=C(Nc1nc2ccccc2s1)C1CCCN1S(=O)(=O)c1ccc(Cl)cc1 (configuration not stated)	KCNQ2 inh -5.6
CCC(=O)N1N=C(c2ccc(Cl)cc2)CC1c1ccco1 (configuration not stated)	none (no result: KCNQ2 enhance)
CCc1sc(C(=O)Nc2cccnc2)cc1Br	none
COc1cc(OC)cc(C(=O)NN2CCOCC2)c1	none
C/C(=N\NC(=O)COc1ccccc1-c1ccccc1)c1cccnc1	KCNQ2 inh -6.4
CC(C)C1=NN(C(=O)c2ccccc2)C(O)(C(C)(C)C)C1 (configuration not stated)	KCNQ2 enhance 7.1
O=C(Cn1ncc2c3ccccc3n(Cc3ccccc3)c2c1=O)N1CCN(c2ncccn2)CC1	none
Cc1cc2cc(C(c3nnnn3C3CCCC3)N(Cc3cccnc3)Cc3ccco3)c(=O)[nH]c2cc1C (configuration not stated)	KCNQ2 inh -6
CCOC(=O)C1=C(c2ccccc2)NC(=O)NC1c1ccc(OC)c(OC)c1 (configuration not stated)	none (no result: KCNQ2 enhance)
CCOC(=O)c1c(S(=O)(=O)NCC(=O)Nc2cccc(C)c2)c(C)n(C)c1C	none (no result: KCNQ2 enhance)
COc1cccc(OCCCCSc2ncccn2)c1	none (no result: KCNQ2 enhance)
O=C(COc1ccccc1F)NCc1nc2ccccc2[nH]1	none (no result: KCNQ2 enhance)
Cn1c(=O)c(=O)n(C)c2cc(S(=O)(=O)N3CCCC3C(=O)Nc3ccc(F)cc3)ccc21 (configuration not stated)	none (no result: KCNQ2 enhance)
CSc1cccc(NC(=S)N(Cc2ccc(C)cc2)Cc2ccccn2)c1	none (no result: KCNQ2 enhance)
CCn1ncc([N+](=O)[O-])c1C(=O)Nc1nc2cccc(C)c2s1	none
CCCc1cc(-c2[nH]ncc2-c2ccc(C(=O)OCC)o2)c(O)cc1O	none
Cc1oc(-c2ccccc2Cl)nc1CS(=O)(=O)CC(=O)N1CCOCC1	none (no result: KCNQ2 enhance)
Cc1ccc(-c2csc3ncn(-n4c(C)ccc4C)c(=O)c23)o1	KCNQ2 inh -6.6
O=C(O)c1cccc(N/N=C/c2cc(Br)cc(Br)c2O)c1	KCNQ2 enhance 5.83
CCS(=O)(=O)c1ccc(N=Nc2ccc(O)c3ncccc23)c(OC)c1	none
Cc1cc(C)c(C#N)c(N2CCN(c3ccccc3)CC2)n1	none (no result: KCNQ2 enhance)
COc1ccc(S(=O)(=O)N/N=c2\oc3c(OC)cccc3cc2S(=O)(=O)c2ccc(C)cc2)cc1OC	none (no result: KCNQ2 enhance)
COc1ccc(Cn2nnnc2C(c2cc3cc(C)cc(C)c3[nH]c2=O)N2CCOCC2)cc1 (configuration not stated)	KCNQ2 inh -6.7
Cc1ccc(S(=O)(=O)N2CCN(CC(=O)N(CC(C)C)c3c(N)n(CC(C)C)c(=O)[nH]c3=O)CC2)c(C)c1	none
N#Cc1cnn(-c2ccccc2)c1NC(=O)CN1CCN(c2ccccc2)CC1	none
O=C1CN(c2nc(-c3cccnc3)nc3sc4c(c23)CCCC4)CCN1	KCNQ2 inh -5.7
COc1ccc2ccc3c(c2c1)N=CC1(O3)N(C)c2ccccc2C1(C)C (configuration not stated)	KCNQ2 inh -8.22
CCn1c2ccccc2c2cc(NC(=O)C(C)Oc3ccccc3)ccc21 (configuration not stated)	none (no result: KCNQ2 enhance)
OCCN1CCN(c2nc(-c3ccccc3)c3cc(Cl)ccc3n2)CC1	none (no result: KCNQ2 enhance)
CCCCC(=O)Nc1ccc(C(N)=O)cc1	none
CC(C)(C)c1nn(-c2ccccc2)c2nc(Cl)c(C=O)cc12	none (no result: KCNQ2 enhance)
COc1cccc(C(=O)NC(C)c2cccc3ccccc23)c1OC (configuration not stated)	none (no result: KCNQ2 enhance)
Cc1ccc(S(=O)(=O)NC2=NCN(CC(=O)O)CN2)cc1	none
OC(CSc1ccc(F)cc1)CN1CCN(c2ccccc2)CC1 (configuration not stated)	none (no result: KCNQ2 enhance)
CC(=O)c1cccc(N2C(=NC(=O)C3CC3)SC3CS(=O)(=O)CC32)c1 (configuration not stated)	none
COc1ccc(CNn2c(-c3cccc(C)c3)nc3ccccc3c2=O)cc1OC	none (no result: KCNQ2 enhance)
COc1cc(/C=C/C(=O)O)cc(S(=O)(=O)NCCO)c1OC	none
Cc1cccc(N2CCN(C(=O)C3(S(=O)(=O)c4ccc(Cl)cc4)CC3)CC2)c1C	KCNQ2 inh -6.2

Bioassay records deposited in PubChem by Johns Hopkins Ion Channel Center.
